Reference: the OligoGym collection

Target: TMEM231
Experiment: pooled miR-30 sensor sort-seq; sequence = guide strand
Details: shRNA

Sequence	sensor-assay potency score (higher = more potent)
TAGGCCACCACAGCTCAGCGGC	-1.06
AACACGAAGATCTTGATTCTTT	-0.0929
TGAGGTCGTAGTCATAGGCAAA	-1.58
TTACCATCTCCCAGAATCCTGG	-0.723
TAAGAAATGACTTCCACAGGGT	0.705
TAATCGATAGGAGAAAGTCAGG	-1.54

Target: TMEM42
Experiment: as above
Details: shRNA

Sequence	sensor-assay potency score (higher = more potent)
AATAAGGAACACTCCTCCCCAC	0.0225
TAGCCCAGGAAGGCCGAGCTGA	-1.22
TAGAACACTGCTGCAGCTGCAC	-0.354
TTGAATACGCCCCAAAAGCGGC	-1.46
TGGATTAGGGTGAGTCCGCAGA	-1.31
TACGCGGTCGCGGACACGGCGC	-1.65
TCCATACAGCACATAGCCCAGG	-1.77
TAGAGTTACATGACTGGCTTTT	-0.949
AAACCCATGCTCACCTCGCTGC	-0.311
TAAACCCATGCTCACCTCGCTG	-1.26
TTGAAAAAGTCACTGTGACAGA	-0.719
TAATACATAAGCATGACACAGA	0.407

Target: TMEM70
Experiment: as above
Details: shRNA

Sequence	sensor-assay potency score (higher = more potent)
TTAACAATCAGTCACTAACGGA	-0.588
TTTTGTAATAAAGTGAAGCAGC	-0.766
TGGTGAAACACTGTACTCGTTT	-0.765
TAACAATCAGTCACTAACGGAA	-0.91
TAGCATTGTAGGTAATGGCTTT	-0.0699
TTTAAGAATCGAACATATCCTT	0.136
TTTCACACCAAACACTGCTCGG	-0.271
TTAACTAACAGTGATTTTGTTT	-0.473
TACAATCGAATGACATAGCCTT	0.02
TTAAGAATCGAACATATCCTTC	-0.465
TAAACAAACATCATTCTCTGGA	0.0797
TTTATTATAAACAAACATCATT	-1.08

Target: TMEM8B
Experiment: as above
Details: shRNA

Sequence	sensor-assay potency score (higher = more potent)
TCCATGTCGGTCAAGCTGCAGA	-1.7
TAAGATGCAGACACCACCGCAT	0.345
TGAAGGTGTAGACTGCAGCTTC	-0.202
TAGGTGAGCGCATCTGCACTGT	-0.509
TAGAAGTGGACAGAGAAGGTGT	0.765
TGTAGAAGTAGTTGTCCCGGGT	0.134
TTATCTATGCATGACAGTTTGG	-0.348
TATCTATGCATGACAGTTTGGG	-0.202
AAGCACTGCTGTCTCTGTCTGT	-0.532
TAGCTGGTAACCACAGCCCCGG	-1.14
